The entries come from a sample that favours hits as a whole.
miR-122 inh – raises miR-122 sensor activity in Huh7 cells | activation, % at 12.5 µM | AID 623901 | hit rate 0.14% among 340,000 | Huh7 psiCHECK-miR122 Renilla luciferase sensor, 48 h;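 active = mean activation of 30% or more, with every replicate also reaching 30%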;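 note: 0% = median of neutral control wells and 100% = median of positive control wells; higher luciferase signal means stronger suppression of miR-122 activity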
An asterisk follows results filed as active.

SMILES	miR-122 inh
CO[C@@H]1CN(C)C(=O)c2ccc(NC(=O)Nc3cccc(F)c3)cc2OC[C@@H](C)N(C)C[C@@H]1C	0.2
O=C(Nc1ccc2c(c1)OCCO2)C1CCN(S(=O)(=O)c2ccccc2)CC1	-177.1
CCOC(=O)CCS(=O)(=O)c1nc(-c2ccccc2)cc(C(F)(F)F)n1	51.4*
COc1cccc(C#Cc2ccc3c(c2)O[C@@H](CN(C)C(=O)CN2CCOCC2)[C@H](C)CN([C@H](C)CO)S3(=O)=O)c1	-6.6
Cc1ccc(-c2cnc3c(c2)C(=O)N([C@@H](C)CO)C[C@@H](C)[C@H](CN(C)C(=O)c2ccncc2)O3)cc1	0.7
COc1ccc(C#Cc2cnc3c(c2)C(=O)N([C@@H](C)CO)C[C@@H](C)[C@@H](CN(C)CC2CCCC2)O3)cc1	10.8
CO[C@H]1CN(C)C(=O)c2ccc(NC(=O)Nc3ccc(Cl)cc3)cc2OC[C@@H](C)N(C)C[C@@H]1C	2.9
CC(=O)N(C)C[C@@H]1Oc2cc(C#C[C@@H](C)O)ccc2S(=O)(=O)N([C@@H](C)CO)C[C@@H]1C	-1.6
COc1cccc(-c2cnc3c(c2)C(=O)N([C@@H](C)CO)C[C@@H](C)[C@@H](CN(C)C(=O)Nc2ccccc2F)O3)c1	0.9
C[C@H]1CN([C@@H](C)CO)C(=O)c2cc(-c3cccnc3)cnc2O[C@@H]1CN(C)S(C)(=O)=O	-18.5
C[C@@H]1CN([C@H](C)CO)S(=O)(=O)c2ccc(Br)cc2O[C@@H]1CN(C)S(C)(=O)=O	-3.1
CC(C)CC#Cc1cnc2c(c1)C(=O)N([C@@H](C)CO)C[C@@H](C)[C@H](CN(C)Cc1ccc(F)cc1)O2	5.8
C[C@@H]1CN([C@@H](C)CO)C(=O)c2cc(/C=C/c3ccccc3)cnc2O[C@H]1CN(C)S(=O)(=O)c1ccc(F)cc1	2.6
C[C@H](O)C#Cc1ccc2c(c1)O[C@@H](CN(C)Cc1cccnc1)[C@@H](C)CN([C@@H](C)CO)S2(=O)=O	-1.9
COc1ccc(C#Cc2ccc3c(c2)O[C@H](CN(C)C(=O)CN2CCOCC2)[C@H](C)CN([C@H](C)CO)S3(=O)=O)cc1	50.0*
COc1ccc(C(=O)N2C[C@@H]3[C@H](c4ccccc42)[C@H](CO)N3Cc2ccccc2Cl)cc1	-194.2
C[C@H](O)C#Cc1ccc2c(c1)O[C@H](CN(C)C)[C@H](C)CN([C@@H](C)CO)S2(=O)=O	3.4
COc1cccc(NC(=O)N(C)C[C@H]2Oc3cc(C#Cc4ccncc4)ccc3S(=O)(=O)N([C@@H](C)CO)C[C@@H]2C)c1	-38.8
C[C@H](CO)N1C[C@H](C)[C@@H](CN(C)C(=O)Cc2ccncc2)Oc2ncc(C#Cc3ccccc3F)cc2C1=O	-2.6
CCCNC(=O)NC[C@H]1[C@@H](c2ccc(C3=CCCC3)cc2)[C@@H](CO)N1C(C)=O	-92.9
CO[C@@H]1CN(C)C(=O)c2cc(NC(C)=O)ccc2OC[C@H](C)N(C(=O)CN(C)C)C[C@@H]1C	1.9
C[C@H]1CN([C@@H](C)CO)C(=O)c2cc(C3=CCCCC3)cnc2O[C@@H]1CN(C)CC1CCOCC1	-2.9
C[C@H]1CN([C@@H](C)CO)C(=O)c2cc(/C=C/c3ccccc3)cnc2O[C@@H]1CN(C)C(=O)C1CCOCC1	2.1
C[C@@H]1CN([C@H](C)CO)C(=O)c2cc(-c3cccc(C(=O)N(C)C)c3)cnc2O[C@@H]1CN(C)CC1CC1	0.9
COc1ccccc1-c1ccc2c(c1)O[C@H](CN(C)S(=O)(=O)c1ccccc1)[C@H](C)CN([C@@H](C)CO)S2(=O)=O	-16.8
SMILES	miR-122 inh
C[C@H]1CN([C@@H](C)CO)C(=O)c2cc(C#Cc3cccnc3)cnc2O[C@H]1CN(C)S(C)(=O)=O	-0.5
C[C@H](CO)N1C[C@H](C)[C@@H](CN(C)C(=O)CN(C)C)Oc2ncc(C#C[C@@H](C)O)cc2C1=O	5.8
COCC#Cc1ccc2c(c1)O[C@H](CN(C)Cc1cncnc1)[C@@H](C)CN([C@H](C)CO)S2(=O)=O	-23.0
C[C@@H]1CCCCO[C@@H](CN(C)CC2CCCCC2)[C@@H](C)CN([C@@H](C)CO)C(=O)c2cc(NC(=O)Nc3cccc4ccccc34)ccc2O1	31.0*
C[C@@H]1CN([C@H](C)CO)C(=O)c2cc(-c3ccc(C(=O)N(C)C)cc3)cnc2O[C@@H]1CN(C)Cc1ccc(C(=O)O)cc1	5.9
COc1ccccc1C#Cc1ccc2c(c1)O[C@H](CN(C)Cc1cncnc1)[C@@H](C)CN([C@H](C)CO)S2(=O)=O	-21.7
C[C@@H]1CN([C@@H](C)CO)C(=O)c2cc(C#CC3CCCCC3)cnc2O[C@H]1CN(C)S(=O)(=O)c1cccc(F)c1	45.5*
C[C@H](CO)N1C[C@H](C)[C@H](CN(C)S(=O)(=O)c2ccc(F)cc2)Oc2ncc(C#CC3(O)CCCC3)cc2C1=O	-0.7
C[C@H](CO)N1C[C@H](C)[C@@H](CN(C)CC2CCCCC2)Oc2c(NC(=O)C3CC3)cccc2C1=O	-113.7
O=C(Nc1ccc(S(=O)(=O)NCCc2ccccc2)cc1)c1ccco1	-364.6
CO[C@@H]1CN(C)C(=O)c2ccc(NC(=O)Nc3ccc(Cl)cc3)cc2OC[C@H](C)N(C)C[C@H]1C	-3.8
C[C@@H]1CN([C@H](C)CO)C(=O)c2cccc(N(C)C)c2O[C@H]1CN(C)C(=O)Nc1ccccc1	-124.5
COc1ccc(S(=O)(=O)Nc2ccc3c(c2)C(=O)N([C@@H](C)CO)C[C@H](C)[C@H](CN(C)C(=O)Nc2ccccc2)OCCCC[C@@H](C)O3)cc1	-120.0
C[C@H]1CN([C@@H](C)CO)C(=O)c2cccc(NC(=O)Nc3ccc(C(F)(F)F)cc3)c2O[C@@H]1CN(C)CC1CCCCC1	-92.1
COc1ccc(C#Cc2ccc3c(c2)O[C@H](CN(C)C)[C@H](C)CN([C@H](C)CO)S3(=O)=O)cc1	-2.9
COc1ccc(S(=O)(=O)N(C)C[C@@H]2Oc3cc(-c4ccccc4OC)ccc3S(=O)(=O)N([C@H](C)CO)C[C@H]2C)cc1	-0.2
C[C@@H]1CN([C@H](C)CO)C(=O)c2cc(C#CC3(O)CCCC3)cnc2O[C@@H]1CN(C)C(=O)C1CCCCC1	-2.2
C[C@H]1CN([C@@H](C)CO)C(=O)c2cc(-c3ccc(C#N)cc3)cnc2O[C@H]1CN(C)C(=O)Nc1ccc(C(F)(F)F)cc1	37.0*
C[C@H]1CN([C@@H](C)CO)S(=O)(=O)c2ccc(C#CCC3CCCC3)cc2O[C@@H]1CN(C)C(=O)CC1CC1	-38.0
C[C@H]1CN([C@@H](C)CO)C(=O)c2cc(/C=C/c3ccccc3)cnc2O[C@H]1CN(C)S(=O)(=O)c1ccc(F)cc1	16.5
C[C@@H]1CN([C@@H](C)CO)C(=O)c2cc(-c3ccc(F)cc3)cnc2O[C@H]1CN(C)Cc1ccc(C(=O)O)cc1	4.8
C[C@@H]1CN([C@@H](C)CO)S(=O)(=O)c2ccc(C#Cc3ccncc3)cc2O[C@@H]1CN(C)C(=O)Nc1ccc2c(c1)OCO2	43.2*
COc1ccc(NC(=O)N(C)C[C@@H]2Oc3cc(C#CCC(C)C)ccc3S(=O)(=O)N([C@@H](C)CO)C[C@@H]2C)cc1	42.7*
C[C@@H]1CN([C@@H](C)CO)S(=O)(=O)c2ccc(-c3ccccc3)cc2O[C@H]1CN(C)C(=O)CN(C)C	3.9
COc1ccc(S(=O)(=O)N(C)C[C@@H]2Oc3ncc(/C=C/c4ccccc4)cc3C(=O)N([C@@H](C)CO)C[C@@H]2C)cc1	42.2*
COCC(=O)N(C)C[C@H]1Oc2cc(-c3ccccc3F)ccc2S(=O)(=O)N([C@H](C)CO)C[C@H]1C	46.4*
COc1cccc(NS(=O)(=O)c2c(C)cc(C)cc2C)c1	-398.8
Cc1ccc(S(=O)(=O)N(C)C[C@H]2Oc3cc(C#CC4CCCC4)ccc3S(=O)(=O)N([C@@H](C)CO)C[C@H]2C)cc1	-60.8

From PubChem BioAssay
